Consider 13 compounds from PubChem BioAssay (NCATS).

Records with an inconclusive call do not appear. Activity calls are given as the source filed them. The call rests on the fitted dose curve; in most records, active means well fitted inhibition curve with a large enough effect; inconclusive means small, poorly fitted or top-dose-only effect; inactive means flat fitted curve, though single readings scatter.

Common to all, as to assay: qHTS profiling for inhibitors of Plasmodium falciparum proliferation (AID 504749); further: nearly all actives have a fitted effect of over 60% in size
Holding throughout (conditions): P. falciparum in erythrocytes, SYBR Green DNA, 72 h; series mostly up to 28.7 µM
For orientation: qHTS replaces the single test concentration by a dilution series.

The subject of one experiment is CP335. An outline of the steps:
(§1)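 SYBR Green fluorescence (ex 485 nm, em 535 nm) reports parasite DNA after 72 h compound exposure of infected red cells at 0.3% parasitemia, 2.5% hematocrit; signal normalized to 0.29 uM artemisinin and vehicle wells.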

For a further experiment, the system named is DIV14. An outline of the steps: as §1
For the next experiment, the system named is DIV17. An outline of the steps:
as §1

The test system of a further experiment is DIV30. The procedure, abridged:
as §1

For the next experiment, the system named is Dd2. The procedure, abridged: as §1
The next experiment has as its system ECU. The procedure, abridged:
as §1

Another experiment has as its system FAB9. An outline of the steps: as §1
In the next experiment the test system is GB4. The procedure, abridged: as §1
A further experiment has as its system HB3. The procedure, abridged:
as §1

A further experiment relates to ICS. The procedure, abridged:
as §1

The subject of a further experiment is JCK. The procedure, abridged: as §1
The next experiment concerns N140. The procedure, abridged: as §1
For another experiment, the system named is P94_40. An outline of the steps:
as §1

In another experiment the test system is PAD. The procedure, abridged: as §1
A further experiment relates to PC15. The procedure, abridged: as §1
The next experiment deals with PC49. An outline of the steps:
as §1

For a further experiment, the system named is SC27B. The procedure, abridged:
as §1

The test system of another experiment is DFO2036. An outline of the steps:
as §1

The next experiment relates to PC26. An outline of the steps: as §1
The subject of another experiment is P93_24. The procedure, abridged:
as §1
Potency means the concentration at half of the fitted maximal effect.

Consider `Cc1ccc(-c2nc3ccc(C)cn3c2CC(=O)N(C)C)cc1`, for which the Potency entry in the experiment on CP335, in the experiment with DIV14, in the experiment with DIV17, in the experiment on DIV30, in the experiment on Dd2 and in the experiment with ECU was “inactive” in each case. For the same compound, the Potency result in the experiment on FAB9, in the experiment on GB4, with HB3, in the experiment on ICS, in the experiment on JCK and in the experiment on N140 was “inactive” in each case. The Potency result in the experiment with P94_40, in the experiment with PAD, with PC15, with PC49 and in the experiment on SC27B was “inactive” each time.
In the case of `C#CCOC(C(=O)OCCN(C)C)(c1ccccc1)c1ccccc1`, the Potency entry with DFO2036, with DIV14, in the experiment with DIV30, with FAB9, with GB4 and with HB3 was “inactive” in each case. In addition, the Potency result with JCK, in the experiment with N140, in the experiment on P94_40, in the experiment on PAD, in the experiment on PC15 and in the experiment with PC26 was “inactive” throughout. The Potency entry in the experiment with PC49 and with SC27B was “inactive” each time.
Turning to `CCC1(C2=NCCN2)Cc2ccccc2O1` (stereo not drawn), the Potency in the experiment on CP335 is 8.49 µM (active); in the experiment with Dd2, 10 µM (active); in the experiment with GB4 it was 8.49 µM (active); in the experiment with N140 it was 12.6 µM (active); in the experiment on P94_40 it was 12.6 µM (active). In addition, the Potency entry in the experiment on ECU, in the experiment on FAB9, in the experiment with HB3, with ICS, with JCK and in the experiment on PAD was “inactive” throughout. Also, the Potency entry in the experiment with PC15, with PC26 and with PC49 was “inactive” in each case.
Take `CCN(CC)CCN1C(=O)CN=C(c2ccccc2F)c2cc(Cl)ccc21`: the Potency result in the experiment on DFO2036, in the experiment with DIV17, in the experiment on DIV30, in the experiment with ECU, in the experiment with FAB9 and in the experiment on HB3 was “inactive” each time. Besides, the Potency result in the experiment on JCK, with N140, with PAD, in the experiment on PC15, in the experiment with PC26 and with PC49 was “inactive” each time. The Potency result in the experiment with SC27B is “inactive”.
In the case of `CC1NCCOC1c1ccccc1` (stereo not drawn), the Potency result in the experiment on CP335, in the experiment with DFO2036, in the experiment on DIV17, with DIV30, in the experiment with Dd2 and with ECU was “inactive” throughout. Moreover, the Potency result in the experiment with FAB9, in the experiment with HB3, in the experiment on ICS, in the experiment with JCK, in the experiment on N140 and in the experiment on P93_24 was “inactive” in each case. The Potency result in the experiment on P94_40, in the experiment on PAD, in the experiment on PC15, in the experiment with PC26, in the experiment on PC49 and in the experiment on SC27B was “inactive” in each case.
As for `O=[N+]([O-])c1cc([As](=O)(O)O)ccc1O`, the Potency was 4.55 µM (active) in the experiment with CP335; 3.55 µM (active) in the experiment with DFO2036; 5.73 µM (active) with DIV30; 3.55 µM (active) in the experiment with Dd2; 3.16 µM (active) in the experiment with ECU; 3.55 µM (active) in the experiment with FAB9. In addition, the Potency in the experiment with GB4 was 4.55 µM (active); in the experiment with HB3, 3.16 µM (active); in the experiment on ICS, 3.16 µM (active); with N140, 3.55 µM (active); in the experiment with SC27B, 3.55 µM (active).
Consider `CC(CCc1ccccc1)NC(C)C(O)c1ccc(O)cc1` (stereo not drawn), for which the Potency entry in the experiment on DFO2036, with ECU, in the experiment with FAB9, in the experiment with HB3, in the experiment on ICS and in the experiment on JCK was “inactive” each time. In addition, the Potency result in the experiment with PAD, with PC49 and in the experiment with SC27B was “inactive” in each case. Further, the Potency with DIV14 was 9.53 µM (active); in the experiment with Dd2, 11.2 µM (active).
Take `N[C@@H](Cc1ccc(N(CCCl)CCCl)cc1)C(=O)O`: the Potency with DIV14 was 10.7 µM (active); with DIV17, 15.1 µM (active); with Dd2, 12.6 µM (active); in the experiment with GB4, 15.1 µM (active). Further, the Potency entry with DIV30, in the experiment on FAB9, with JCK, in the experiment on PC26 and in the experiment on PC49 was “inactive” each time.
`O=C(O)c1ccc2[nH]cc(CCCCN3CC=C(c4ccccc4)CC3)c2c1`: the Potency result with CP335, in the experiment with DFO2036, in the experiment with DIV17, in the experiment with DIV30, in the experiment on Dd2 and in the experiment with ECU was “inactive” each time. For the same compound, the Potency entry in the experiment on FAB9, in the experiment with GB4, in the experiment with HB3, in the experiment with ICS, with JCK and in the experiment on N140 was “inactive” in each case. The Potency result in the experiment on P93_24, in the experiment on P94_40, in the experiment with PAD, in the experiment on PC15, in the experiment on PC26 and with PC49 was “inactive” in each case. The Potency result with SC27B was “inactive”.
In the case of `CC(C)(N)Cc1ccc(Cl)cc1`, the Potency result in the experiment with DFO2036, in the experiment with DIV17, with DIV30, with ECU, with FAB9 and in the experiment on HB3 was “inactive” throughout. Also, the Potency result with ICS, in the experiment on P93_24, in the experiment with P94_40, in the experiment with PAD, in the experiment on PC15 and with PC49 was “inactive” in each case. In the experiment on SC27B, the Potency result is “inactive”. Further, the Potency in the experiment on GB4 was 8.49 µM (active).
With `C[C@]12C/C(=C/O)C(=O)C[C@@H]1CC[C@@H]1[C@@H]2CC[C@@]2(C)[C@H]1CC[C@]2(C)O`, the Potency entry in the experiment with CP335, in the experiment with DFO2036, in the experiment on DIV30, in the experiment with Dd2, in the experiment with ECU and in the experiment on FAB9 was “inactive” in each case. For the same compound, the Potency result with GB4, with HB3, in the experiment on JCK, in the experiment on N140, in the experiment on P93_24 and in the experiment on P94_40 was “inactive” throughout. The Potency result with PC15, in the experiment with PC26, in the experiment on PC49 and with SC27B was “inactive” each time.
As to `CC(C)(C)NCC(O)c1cc(Cl)c(N)c(Cl)c1` (stereo not drawn), the Potency result in the experiment with DFO2036, in the experiment with FAB9 and with HB3 was “inactive” throughout. In addition, the Potency is 12 µM (active) with DIV14; 8.49 µM (active) in the experiment with DIV17; 12.6 µM (active) in the experiment on Dd2; 7.57 µM (active) in the experiment on GB4; 11.2 µM (active) in the experiment on ICS; 8.91 µM (active) in the experiment with N140. In addition, the Potency in the experiment with P94_40 and in the experiment with PAD was 7.94 µM (active) in each case.
In the case of `c1ccc(C2CC2)c(OCC2=NCCN2)c1`, the Potency entry in the experiment with CP335, in the experiment with DFO2036, in the experiment on DIV30, in the experiment on ECU, with FAB9 and in the experiment with HB3 was “inactive” each time. Moreover, the Potency result with ICS, in the experiment on JCK, in the experiment on N140, with P93_24, in the experiment on P94_40 and in the experiment with PAD was “inactive” in each case. Also, the Potency entry with PC15, in the experiment on PC26, in the experiment on PC49 and in the experiment on SC27B was “inactive” in each case.
